# Shown are actives, neighbours in structure and some others; about 2.7% of the full set was active somewhere.
# FAS-TE inh – blocks the thioesterase domain of human fatty acid synthase. inhibition, % at 15 µM. AID 602261. recombinant FAS-TE, OMFH fluorogenic substrate, fluorescence endpoint. actives 0.67% (n = 360,000). P49327;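 active = compounds whose normalised, plate-corrected inhibition of enzyme fluorescence in the single-dose primary screen is 50% or more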;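 also: 0% = DMSO with enzyme and 100% = substrate without enzyme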
# proKLK7 act – activates the human kallikrein-7 zymogen; P49862; actives 0.9% (n = 370,000); activation, % at 7 µM; AID 652039; purified proKLK7, EDANS-DABCYL substrate fluorescence; 100% is mature enzyme control, 0% vehicle;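 active = activation above the mean of all tested compounds plus 3 SD, computed per campaign excluding outliers beyond control limits, cut at about 13% in these data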
# PfGluPho inh – PfG6PD (Plasmodium falciparum) enzyme inhibition; PfGluPho enzyme, NADPH resazurin-diaphorase fluorescence; inhibition, % at 20 µM; actives 0.78% (n = 350,000);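 active = inhibition reaching at least a set limit at 20 µM in the primary screen, cut at about 59% in these data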;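 also: 0% = DMSO wells with substrate and 100% = DMSO wells lacking glucose-6-phosphate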
# Neddylation inh – cullin neddylation inhibition. P61081+Q13564. TR-FRET cullin neddylation, biochemical. calls only at 25 µM. actives 0.58% (n = 360,000). AID 651699; in the data active = inhibition above about 36%
# Target sequence (P61081 whole entry, looked up): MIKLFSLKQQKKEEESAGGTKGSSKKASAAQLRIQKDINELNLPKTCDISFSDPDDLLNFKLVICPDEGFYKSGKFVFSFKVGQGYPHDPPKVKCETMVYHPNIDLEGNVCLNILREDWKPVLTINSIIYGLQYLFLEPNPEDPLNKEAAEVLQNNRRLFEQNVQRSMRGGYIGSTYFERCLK
# Target sequence (Q13564 whole entry, looked up): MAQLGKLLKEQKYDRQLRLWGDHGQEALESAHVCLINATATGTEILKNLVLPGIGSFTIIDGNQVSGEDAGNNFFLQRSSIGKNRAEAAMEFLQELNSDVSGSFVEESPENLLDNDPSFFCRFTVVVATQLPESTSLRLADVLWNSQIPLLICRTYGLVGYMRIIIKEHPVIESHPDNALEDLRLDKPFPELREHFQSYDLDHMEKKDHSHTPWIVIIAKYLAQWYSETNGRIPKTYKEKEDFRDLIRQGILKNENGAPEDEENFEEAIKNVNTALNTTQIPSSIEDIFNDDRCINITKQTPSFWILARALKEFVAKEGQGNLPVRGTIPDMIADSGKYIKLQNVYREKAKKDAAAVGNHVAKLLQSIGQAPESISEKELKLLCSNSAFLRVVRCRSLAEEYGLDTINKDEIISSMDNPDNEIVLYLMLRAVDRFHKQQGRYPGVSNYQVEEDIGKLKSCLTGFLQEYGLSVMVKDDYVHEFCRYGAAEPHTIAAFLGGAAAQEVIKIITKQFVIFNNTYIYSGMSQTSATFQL
# FAS-TE conf – FAS thioesterase (human) inhibition, confirmation; shares compounds with FAS-TE inh; recombinant FAS-TE, OMFH fluorogenic substrate, fluorescence; inhibition, % at 15 µM; actives 45% (n = 2,300); AID 624325;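 active = compounds inhibiting the enzyme by at least 50% at 15 µM in any one of the replicates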;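 also: 0% = enzyme with DMSO only and 100% = wells lacking enzyme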
# * marks the source's active call; other numbers are inactive results; i = inactive; . = no result given; + = active, no number.
SMILES,FAS-TE inh,proKLK7 act,PfGluPho inh,Neddylation inh,FAS-TE conf
Nn1c(SCC(=O)Nc2ccccc2-c2ccccc2)nnc1-c1n[nH]c2c1CCC2,.,0,.,.,.
CSc1cccc2sc(NC(=O)C3=COCCO3)nc12,-2,0,27,+,.
CN(C)NC(=S)NC(=O)C12CC3CC(CC(C3)C1)C2,-10,0,0,i,.
C[C@@H]1CN([C@@H](C)CO)C(=O)c2cc(NC(=O)Nc3cccc4ccccc34)ccc2O[C@@H](C)CCCCO[C@H]1CN(C)C(=O)c1ccccc1,11,-2,-8,i,.
CC(C)(C)OC(=O)NCCCC[C@H](NC(=O)c1[nH]cnc1C(=O)Nc1ccccc1)C(=O)OC(C)(C)C,69*,0,28,i,80*
O=C(NCc1cccc2ccccc12)C1CCCN(c2nc3ccccc3o2)C1 (stereo not given),.,0,.,.,.
O=C1CCC[C@@H]2C[C@@]3(C[C@@H]4CCN1[C@H]24)Nc1cc(Cl)c(Cl)cc1NC3=NCc1ccccc1,52*,0,23,i,36
CCOC(=O)C1=C(C(C)=O)C(c2cccnc2)C(C#N)=C(N)O1 (stereo not given),-4,-1,-7,i,.
Cc1cc(=O)n2[nH]c(-c3ccc(C(C)(C)C)cc3)cc2n1,63*,-1,-16,i,44*
CCCCCN(CCCCC)C(=O)C(CCC(=O)O)NC(=O)c1ccc(Cl)c(Cl)c1 (stereo not given),72*,-1,-8,i,74*
CNC(=S)N/N=C/c1ccc(-c2ccc(Cl)c([N+](=O)[O-])c2)o1,22,0,3,i,.
Cc1ccc(S(=O)(=O)c2nnn3c2nc(N2CCC(C(N)=O)CC2)c2ccccc23)cc1C,53*,1,-25,i,61*
O=[N+]([O-])c1cccc(NC(=S)NCCc2ccccc2)c1,65*,0,11,i,57*
COc1ccc(CN2C[C@]3(C=C(C)Cn4c(=O)n(-c5ccccc5)c(=O)n43)N(C(=O)OCc3ccccc3)C2=NC(=O)c2ccccc2)c(OC)c1,.,0,.,.,.
CCCc1cc(Nc2c(C)n(C)n(-c3ccccc3)c2=O)n2c(nc3ccccc32)c1C#N,7,1,21,i,.
CC(C)(C)N1C(=O)[C@H]2[C@@H](c3ccc(Br)cc3)N3C(=O)N(c4ccccc4)C(=O)[C@@]3(Cc3ccccc3)[C@H]2C1=O,87*,0,21,i,2
CC(C)C(C#CC1CC1)N(Cc1ccc2c(c1)OCO2)C(N)=NC(=O)/C=C/c1ccccc1 (stereo not given),.,1,.,.,.
CCCCCCn1c(=O)c(F)cn(Cc2ccc(OC)c([N+](=O)[O-])c2)c1=O,58*,0,-7,i,57*
CC1(C)CC[C@]2(C(=O)n3ccnc3)CC[C@]3(C)[C@H](C(=O)C=C4[C@@]5(C)C=C(C#N)C(=O)C(C)(C)[C@@H]5CC[C@]43C)[C@@H]2C1,96*,0,50,i,68*
CCOC(=O)C1CCN(c2nc3c(C)cccn3c(=O)c2/C=C(\C#N)S(=O)(=O)c2ccccc2)CC1,65*,-3,7,i,5
COc1ccc(-c2c(C(=O)c3ccccc3)[nH]c(N)c2C(=O)NC2CC2)cc1OC,-5,0,.,i,.
O=C(Nc1ccc(Cc2ccncc2)cc1)c1cccc([N+](=O)[O-])c1,66*,0,6,i,70*
O=C(Nc1cc(S(=O)(=O)N2CCOCC2)ccc1O)c1ccc2c(c1)S(=O)(=O)c1ccccc1C2=O,57*,-1,36,i,31
COc1ccc(OC)c(S(=O)(=O)N2CCCCC2C(=O)N2CCN(CCO)CC2)c1 (stereo not given),.,0,.,.,.
Cc1ccc(Cl)cc1N1CCN(C(c2cccnc2)c2nnnn2C2CCCCC2)CC1 (stereo not given),28,1,9,i,.
SMILES,FAS-TE inh,proKLK7 act,PfGluPho inh,Neddylation inh,FAS-TE conf
COc1ccc(C(C(=O)NC2CCCC2)N(C(=O)c2snc(-c3ccc(F)cc3)c2N)c2ccc(OC)cc2)cc1 (stereo not given),59*,-3,-9,i,27
Cc1ccc(C(=O)CN(C(=O)c2ccc(Cl)c(Cl)c2)N2C(=O)C3C4C=CC(C4)C3C2=O)cc1 (stereo not given),61*,0,8,i,30
Cc1c(C(=O)Nc2ccc(-c3nnc4n3CCCCC4)cc2)oc2c1ccc1ccccc12,78*,-2,21,.,6
COc1ccc(-c2cc(C)no2)cc1S(=O)(=O)N1CCN(c2ccc([N+](=O)[O-])cc2)CC1,50*,0,16,i,32
COc1ccc(Br)cc1CN(C)C(C)C(=O)Nc1cc([N+](=O)[O-])ccc1OC (stereo not given),54*,0,10,i,26
CCN(C(=O)COC(=O)c1cc([N+](=O)[O-])ccc1N1CCOCC1)C1CCCCC1,86*,0,13,i,92*
CCCCn1c(CN2CCN(c3cccc(Cl)c3)CC2)nc2c1c(=O)n(C)c(=O)n2C,71*,0,-4,i,54*
CCCCc1c(-c2ccccc2OC)ncn1Cc1cc(F)cc(F)c1,.,1,.,.,.
O=[N+]([O-])c1ccc(S(=O)(=O)NN=Cc2ccc(Cl)c(Cl)c2)cc1,81*,1,12,i,89*
CC(C)C[C@@H]1COc2cccc(F)c2S(=O)(=O)N1C,.,1,.,.,.
CCn1c2ccccc2c2cc(NC(=O)c3cc4c(C)nn(-c5ccccc5)c4s3)ccc21,.,-7,.,.,.
COC(=O)C1CN(Cc2cn(CCOC(C)=O)nn2)CCS(=O)(=O)N1Cc1ccc(F)cc1 (stereo not given),.,0,.,.,.
COc1ccc(C(=O)Nc2ccccc2N2CCCCC2)cc1[N+](=O)[O-],57*,0,10,i,31
COc1cc(NC(=O)c2ccccc2)ccc1NC(=O)Cc1ccccc1,2,0,15,i,.
CCN1C(=O)[C@H]2[C@@H](c3ccc(-c4ccc(OC)cc4)c(OC)c3)N3CCCC[C@@]3(C(=O)OC)[C@H]2C1=O,70*,0,3,i,22
Cc1ccc(S(=O)(=O)Nc2ccc(O)c(Sc3ncn[nH]3)c2)cc1,-20,1,29,i,.
CCCCNC(=O)C[C@H]1C[C@@]2(C(=O)OC)C(=C[C@H](C(C)C)O[C@@H]2C2CC2)N(CCc2ccc(OC)c(OC)c2)C1=O,.,0,.,.,.
O=C(NC(Cc1c[nH]c2ccccc12)C(=O)Nc1ccc(F)c([N+](=O)[O-])c1)c1cccs1 (stereo not given),63*,-1,12,i,63*
COc1ccc(NS(=O)(=O)c2ccc(N3CCCC3)c(N)c2)cc1,2,0,-7,i,.
C=CCNc1sc(C(=O)c2ccccc2)c(N)c1C#N,-7,1,-9,i,.
O=S(=O)(c1ccccc1)c1nnn2c1nc(NC1CCN(Cc3ccccc3)CC1)c1cc(Cl)ccc12,80*,-1,2,i,6
CCCn1c(SCC(=O)Nc2ccccc2-c2ccccc2)nnc1-c1ccoc1C,60*,-1,21,i,74*
CN(C)S(=O)(=O)c1ccc(N2CCCC2)c(C(=O)Nc2nc3c(ccc4ccccc43)s2)c1,92*,0,1,i,10

# Source: PubChem (several laboratories)
